Experimental data as given in PubChem BioAssay (NCI).
About 79,000 compounds went through this panel and 15% of them were active in at least one assay; those are over-represented in the sample as a whole. A number with no mark means an inactive call. Active and inactive are the calls of the source. Cut-off read from the data, not from the text of the source: active = growth inhibition above about 70%; inactive = the rest. Where a SMILES comes first, the peptide text is derived from it. [ ]: non-standard residue; d: D form. ξ: configuration not given here. ξP = O=C(O)C1CCCN1

Key:
[1] = NCI Yeast Anticancer Drug Screen. Data for the rad50 strain (AID 155);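 note: 0% = growth of vehicle-only cultures of the same strain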; conditions: S. cerevisiae rad50 strain growth inhibition; at 50.0 µM; active compounds read high
Method in brief: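 Vehicle-treated cultures provide the reference for the growth inhibition reported for compound-exposed, repair-deficient yeast.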

[2] = NCI Yeast Anticancer Drug Screen. Data for the mec2-1 strain (AID 157); conditions: S. cerevisiae mec2-1 strain, at 50.0 µM, active compounds read high
Method in brief: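 Mutant yeast (mec2-1) grown with compound; growth inhibition relative to vehicle control reported.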

[3] = NCI Yeast Anticancer Drug Screen. Data for the sgs1 mgt1 strain (AID 161);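 note: 0% = growth of cultures given vehicle only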; conditions: S. cerevisiae sgs1 mgt1 strain, at 50.0 µM, active compounds read high
Method in brief: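 Percent growth inhibition was derived by comparing compound-exposed mutant yeast with vehicle-exposed cultures. The strain carries alterations in DNA damage repair.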

[4] = NCI Yeast Anticancer Drug Screen. Data for the cln2 rad14 strain (AID 165);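 note: 0% = growth equal to vehicle treated cultures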; conditions: S. cerevisiae cln2 rad14 strain, at 50.0 µM, active compounds read high
Method in brief: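 Readout is yeast growth inhibition versus vehicle-treated controls, using a strain with cln2 and rad14 alterations exposed to compound.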

[5] = NCI Yeast Anticancer Drug Screen. Data for the bub3 strain (AID 167); conditions: S. cerevisiae bub3 mutant strain, at 50.0 µM, active compounds read high
Method in brief: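 Mutant yeast screening strain plus compound; vehicle-treated cultures serve as the 0% inhibition reference.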

[6] = NCI Yeast Anticancer Drug Screen. Data for the mlh1 rad18 strain (AID 175); conditions: S. cerevisiae mlh1 rad18 strain growth inhibition; at 50.0 µM; active compounds read high
Method in brief: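 Genetically defined yeast (DNA repair-deficient) exposed to compounds; growth inhibition determined relative to vehicle.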

SMILES	growth inhibition [1]	growth inhibition [2]	growth inhibition [3]	growth inhibition [4]	growth inhibition [5]	growth inhibition [6]
CCOC(=O)C(=N\Nc1cc(C)cc(C)c1)/C(C)=N\NC(N)=S	25.1%	38.8%	20.1%	57.5%	58.5%	45.6%
CCCC(O)c1ccccc1C (stereo not given)	17.6%	13.9%	1.4%	-17.2%	4.6%	12.1%
CCc1nc(N)nc(N)c1-c1ccc(N(CC)Cc2ccccc2)c([N+](=O)[O-])c1	7.35%	-3.05%	-6.05%	7.5%	3.4%	-3.85%
Cc1cc(N(CCC#N)CCC#N)ccc1/C(N=Nc1ccccc1)=N\NC(=O)c1cc(Cl)ccc1O	18.8%	9.8%	2.7%	-3%	-17.4%	30.9%
O=C1NCC(C2CC2)(C2CC2)O1	8.85%	-16.9%	-5.7%	-34%	8.7%	-21%
c1ccc(COC2C3COC(O3)C(OCc3ccccc3)C2OCc2ccccc2)cc1 (stereo not given)	11.7%	-1.7%	26.4%	3.2%	17.7%	22.4%
CCOC(=O)/C(=C/c1ccc(C#N)cc1)N(CC)CC	-3.95%	-13.1%	-9%	24.4%	-3.9%	-9.25%
CCCCCOC(=O)c1cccc(C)c1	3.7%	10.5%	-5.2%	-4.7%	-1.65%	2.5%
c1ccc(C2SCCCS2)cc1	33.2%	5.25%	17.8%	18.4%	-4.5%	18.4%
CN(C)C(=O)c1ccc([N+](=O)[O-])cc1	21.1%	6.4%	11.8%	12.1%	-4.75%	-23.4%
CC(C#N)NCc1ccc(C(C)NC(C)C#N)cc1 (stereo not given)	4.5%	2.15%	-43.8%	-26.1%	-10.8%	-15.7%
CCCCN=NNc1cn(C2OC(CO)C(O)C2O)c(=O)[nH]c1=O (stereo not given)	-22.4%	0.9%	4.85%	13.3%	10.8%	21.8%
Cn1c2cc3ccccc3cc2nc2cc3c(cc21)c(Cl)c(=O)c1ccccc13	10%	-3%	12.8%	5.85%	-4.45%	-2.35%
Cc1ccccc1SC(c1ccccc1)(c1ccccc1)c1ccccc1	-11.2%	-25.3%	-0.2%	-6.55%	-6.1%	-37.8%
CCN(CCO)CCCC(C)Nc1ccnc2cc(Cl)ccc12 (stereo not given)	-43.2%	-66.5%	-33.4%	-132%	-45.9%	-63.4%
NCC(=O)N1CCCC1C(=O)NCC(=O)NCC(=O)O (stereo not given) (H-G[ξP]GG-OH)	11.6%	0.95%	4.8%	-32%	-16.9%	3.15%
Cc1cccc(-n2c(N)cc(=O)[nH]c2=S)n1	-11.5%	-2.2%	-7.8%	-38.4%	-10.1%	-4.15%
COC1C2CC3C4(CCC5C6(C)CCCC53C(C14)N(C)C6)CC21CCC23C4C=C5C6=C(CCC5(CC42)C3O1)C1(C)CC(C6)CN(C)C1 (stereo not given)	33.6%	9.35%	22.9%	15.6%	18.5%	26.6%
CCC(C(=O)c1ccccc1)[n+]1ccccc1 (stereo not given)	-4.55%	-16%	-6.7%	-15.6%	13.2%	3.05%
CCOC(=O)C(=CNc1cccc(Cl)c1)C(=O)OCC	-2.8%	-11.4%	-18.9%	-26.9%	32.2%	-19.9%

SMILES	growth inhibition [1]	growth inhibition [2]	growth inhibition [3]	growth inhibition [4]	growth inhibition [5]	growth inhibition [6]
O=C(OCc1ccccc1CN1CCOCC1)c1ccc(Cl)cc1	42.1%	68.5%	75.7% (active)	84% (active)	87% (active)	74.8% (active)
COc1ccc(-c2c3c(n(C4OC(COC(C)=O)C(OC(C)=O)C(OC(C)=O)C4OC(C)=O)c(=S)c2C#N)CCC3)cc1 (stereo not given)	28.8%	35%	43.3%	32%	46.8%	20.9%
CC(=O)NC(Cc1cc(I)c(OC(C)=O)c(I)c1)C(C)=O (stereo not given)	5.45%	7.1%	0.7%	14.6%	4%	-18.4%
Cc1ccc(S(=O)(=O)[N-]C2C(=O)c3ccccc3C(=O)C2[n+]2cccc(C(N)=O)c2)cc1 (stereo not given)	-1.75%	2%	9.5%	4.55%	8.8%	-38.8%
C=CCn1c(=S)sc2c(=O)[nH]cnc21	14.6%	1.7%	25.8%	22.3%	8.15%	11.4%
CCCC(C)C1CCC(=O)CC1 (stereo not given)	5.85%	0.3%	0.75%	-4.3%	1.95%	-0.2%
CCC1C(OC)=CC(CC)(CO)C=C1OC (stereo not given)	4.35%	-3.45%	6.15%	14.2%	6.8%	-6.3%
CC(C)(C)OC(=O)N/N=C(/N)Cc1ccc(Cl)cc1	-4.05%	19.4%	-6.2%	-13.9%	-14.2%	6.4%
CC(=O)c1ccc(I)cc1	5.15%	-11.7%	24.6%	13.8%	14.1%	18.1%
Cc1cc(=O)c2cc(N=Cc3ccc(N(C)C)cc3)ccc2o1	5.25%	-10.9%	-16.8%	17.1%	0.75%	16.1%
Cc1cc(N(CCC#N)CCC#N)ccc1/C=C\C(=O)Nc1ccccc1	19.3%	16.3%	-10.8%	10.2%	36.7%	4.55%
c1ccc(SCCC(Sc2ccccc2)Sc2ccccc2)cc1	-3.45%	5%	-3.75%	-13.8%	-1.6%	3.65%
CC1Cc2cc(O)ccc2C2[C@@H]1C1CC[C@H](O)[C@@]1(C)C[C@@H]2O[N+](=O)[O-] (stereo not given in full)	18.5%	19.7%	55.8%	47.3%	60.9%	83% (active)
C=CCCCCCCCCCCCCCCC	-36%	-26.9%	-26.2%	5.3%	-31.9%	-35%
CCCCCCCCCCCCCCCCS(=O)(=O)N/N=C(/c1ccccc1Cl)N1CCOCC1	-10.6%	-35.4%	-7.1%	16.4%	-22.6%	-6.75%
COc1ccc(C2CC(c3ccccc3)=NN2c2ccccc2)cc1 (stereo not given)	0.75%	-14.4%	5.85%	-7.55%	4.85%	7.95%
COc1cccc2c1C(=O)c1c(O)c3c(c(O)c1C2=O)CC(O)(C(C)=O)CC3O (stereo not given)	61.5%	12.5%	39%	17.1%	34.4%	50.5%
CCC(=O)C(C)C1(C(=O)OC)NC(=S)NC(=O)C1C#N (stereo not given)	5.4%	-4.75%	-15.8%	-6.4%	-22.1%	-6.1%
CN1c2ccccc2C2=C(c3ccccc3)CC[C@@H](C(=O)N3C4CC5CC[C@@]4(CS3(=O)=O)C5(C)C)[C@@H]21 (stereo not given in full)	-14.6%	-6.2%	20.6%	10%	-8.85%	31.8%
CC1=NOC2(C1)C(=O)Nc1ccccc12 (stereo not given)	23.2%	9.5%	8.55%	11.3%	2.85%	18.4%
